# Inconclusive results are not listed. Active and inactive are the calls of the source. How the source made its calls: active means hit-call score of the fitted dose curve at least 0.9, where 1 is the maximum; inconclusive means response in the unintended direction; inactive means score below 0.9.
# Tests used:
# [1] = biological target: bovine Estrogen Receptor (ER), ESR1 (gene 407238) (UniProt P49884); assay: NVS_NR_bER: NovaScreen (NVS) Nuclear Receptor Binding Assay for bovine Estrogen Receptor (ER) (AID 2283345);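 further: actives lower the bound radioligand count which means they displace the ER ligand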
# Sequence of bovine Estrogen Receptor (ER), ESR1 (gene 407238) (P49884 whole entry, looked up): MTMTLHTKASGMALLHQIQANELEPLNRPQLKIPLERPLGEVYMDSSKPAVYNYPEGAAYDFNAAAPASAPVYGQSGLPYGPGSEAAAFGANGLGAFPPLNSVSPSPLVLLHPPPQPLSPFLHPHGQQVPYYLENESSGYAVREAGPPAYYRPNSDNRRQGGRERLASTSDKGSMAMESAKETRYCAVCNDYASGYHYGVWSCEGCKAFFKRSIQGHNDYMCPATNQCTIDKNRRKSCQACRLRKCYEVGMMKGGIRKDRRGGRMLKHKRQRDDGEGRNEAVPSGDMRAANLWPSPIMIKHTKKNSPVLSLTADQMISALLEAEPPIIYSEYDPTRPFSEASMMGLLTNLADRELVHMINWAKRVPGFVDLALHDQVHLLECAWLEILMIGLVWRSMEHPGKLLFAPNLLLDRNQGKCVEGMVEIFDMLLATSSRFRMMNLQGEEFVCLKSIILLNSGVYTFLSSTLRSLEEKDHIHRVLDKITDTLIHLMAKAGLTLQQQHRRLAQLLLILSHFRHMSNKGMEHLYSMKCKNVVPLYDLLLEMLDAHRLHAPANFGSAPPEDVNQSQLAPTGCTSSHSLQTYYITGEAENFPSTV
# How it was run: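 Scintillation counting of displaced radioligand gave the readout; bovine uterine membrane extract supplied the receptor. Measured 18 h post-dose, normalized to DMSO baseline. Single 25 uM duplicate screen preceded concentration-response follow-up.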
# [2] = biological target: Estrogen receptor (Homo sapiens) (UniProt P03372); assay: NVS_NR_hER: NovaScreen (NVS) Nuclear Receptor Binding Assay for human Estrogen Receptor (ER) (AID 2283348)
# Sequence of Estrogen receptor (Homo sapiens) (P03372 whole entry, looked up, the tested form may be a part): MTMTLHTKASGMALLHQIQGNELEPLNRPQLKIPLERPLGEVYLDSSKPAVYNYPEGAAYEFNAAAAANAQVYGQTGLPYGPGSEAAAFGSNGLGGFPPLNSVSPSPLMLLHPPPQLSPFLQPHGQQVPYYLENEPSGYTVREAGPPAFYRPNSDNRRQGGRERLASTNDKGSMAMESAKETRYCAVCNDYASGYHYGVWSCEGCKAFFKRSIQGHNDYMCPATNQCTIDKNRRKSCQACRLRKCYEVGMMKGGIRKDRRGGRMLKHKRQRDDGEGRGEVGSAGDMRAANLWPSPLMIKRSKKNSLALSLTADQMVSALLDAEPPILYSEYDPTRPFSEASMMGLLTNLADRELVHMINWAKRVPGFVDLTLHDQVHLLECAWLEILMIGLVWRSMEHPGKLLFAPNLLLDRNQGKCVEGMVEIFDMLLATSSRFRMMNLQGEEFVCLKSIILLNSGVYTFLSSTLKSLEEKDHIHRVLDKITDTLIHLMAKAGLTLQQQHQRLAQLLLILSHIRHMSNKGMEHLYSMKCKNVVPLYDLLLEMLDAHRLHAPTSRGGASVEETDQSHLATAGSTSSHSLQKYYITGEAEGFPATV
# How it was run: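 MCF7-derived receptor extract, radiolabelled ligand, competitive displacement. Read: scintillation counts at 18 h. DMSO = negative control/baseline. Primary 25 uM duplicate; follow-up concentration–response.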
# [3] = system: guinea pig Histamine Receptor (H2), gene 100729734; assay: NVS_GPCR_gH2: NovaScreen (NVS) G Protein-Coupled Receptor Assay for guinea pig Histamine Receptor (H2) (AID 2283342)
# How it was run: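 Guinea pig striatal membrane preparation with specific radioligand; bound counts measured by filtration and scintillation 1 h post-dosing, DMSO as baseline. Chemicals passing a 25 uM duplicate screen were titrated to a 50 uM maximum.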
# NCBI gene 100848466 = assay: NVS_NR_bPR: NovaScreen (NVS) Nuclear Receptor Binding Assay for bovine Progextron Receptor (PR) (AID 2283343);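 further: actives lower bound radioligand signal below DMSO meaning displacement of the label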
# How it was run: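 Scintillation counts of bound radioligand were read 18 hours after chemical addition to membranes extracted from bovine uterus. Displacement was scored as loss of signal relative to DMSO controls. Screening began at 25 uM in duplicate.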
# [4] = biological target: chimpanzee Androgen Receptor (AR), AR (gene 747460) (UniProt O97775); assay: NVS_NR_cAR: NovaScreen (NVS) Nuclear Receptor Binding Assay for chimpanzee Androgen Receptor (AR) (AID 2283346);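 further: radioligand displacement from AR measured by scintillation counting in a cell-free assay; a loss of bound radioligand signal versus DMSO counts as binding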
# Sequence of chimpanzee Androgen Receptor (AR), AR (gene 747460) (O97775 whole entry, looked up): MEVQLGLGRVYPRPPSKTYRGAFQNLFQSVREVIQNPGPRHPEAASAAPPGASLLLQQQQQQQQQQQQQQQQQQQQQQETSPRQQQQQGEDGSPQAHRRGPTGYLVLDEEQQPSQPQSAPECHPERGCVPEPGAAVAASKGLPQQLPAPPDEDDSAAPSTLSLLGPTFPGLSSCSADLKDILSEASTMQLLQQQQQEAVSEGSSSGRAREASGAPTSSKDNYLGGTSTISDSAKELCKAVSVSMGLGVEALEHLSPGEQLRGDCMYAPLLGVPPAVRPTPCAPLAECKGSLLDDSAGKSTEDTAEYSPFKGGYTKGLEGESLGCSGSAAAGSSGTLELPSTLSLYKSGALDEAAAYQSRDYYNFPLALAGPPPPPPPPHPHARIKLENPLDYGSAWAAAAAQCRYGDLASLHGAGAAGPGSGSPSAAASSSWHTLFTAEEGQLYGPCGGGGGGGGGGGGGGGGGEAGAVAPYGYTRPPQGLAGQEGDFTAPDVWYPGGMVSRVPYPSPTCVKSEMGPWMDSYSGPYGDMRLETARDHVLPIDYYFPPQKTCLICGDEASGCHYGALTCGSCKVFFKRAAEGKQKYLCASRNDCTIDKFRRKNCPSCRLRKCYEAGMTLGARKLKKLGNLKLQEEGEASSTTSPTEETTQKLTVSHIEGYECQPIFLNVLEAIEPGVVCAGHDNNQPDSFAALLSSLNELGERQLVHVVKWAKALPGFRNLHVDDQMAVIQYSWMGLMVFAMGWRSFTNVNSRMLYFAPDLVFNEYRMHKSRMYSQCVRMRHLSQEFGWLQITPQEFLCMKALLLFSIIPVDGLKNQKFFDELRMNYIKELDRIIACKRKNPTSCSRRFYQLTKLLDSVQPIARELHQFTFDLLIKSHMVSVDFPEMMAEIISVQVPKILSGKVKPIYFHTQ
# How it was run: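 Radioligand binding to chimpanzee AR expressed in Sf9/Sf21 cells, cell-free, measured 72 h after dosing by lysate-based scintillation counting. Loss of signal vs DMSO; initial duplicate screen at 25 uM, actives retested in concentration series.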
# [5] = biological target: Estrogen receptor (Homo sapiens) (UniProt P03372); assay: OT_ER_ERaERa_1440: Odyssey Thera (OT) 24-hour HEK293T Protein-Complementation Assay for Estrogen Receptor-alpha/-alpha Homodimer (AID 2283349);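 further: hits raise fluorescence above DMSO for agonists and antagonists alike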
# How it was run: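 Cells (HEK293T) carrying the fragment-tagged ERα LBD (aa 310-547) pair are treated with chemical for 24 hours. Nuclear and/or cytoplasmic fluorescence is then quantified on a laser scanning cytometer. Activity is scored as signal gain against DMSO.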
# [6] = biological target: Estrogen receptor (Homo sapiens) (UniProt P03372); assay: OT_ER_ERaERa_0480: Odyssey Thera (OT) 8-hour HEK293T Protein-Complementation Assay for Estrogen Receptor-alpha/-alpha Homodimer (AID 2283351);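 further: rise in fluorescence from reassembled reporter fragments on ERα LBD homodimer in nucleus or whole cell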
# How it was run: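 HEK293T cells stably expressing a PCA pair of ER alpha LBD (residues 310-547) were dosed for 8 hours. The gain in fluorescence intensity, nuclear for agonists and whole-cell for antagonists, was measured by laser scanning cytometry against DMSO vehicle.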
# [7] = biological target: Estrogen receptor (Homo sapiens) + Estrogen receptor beta (Homo sapiens) (UniProt P03372+Q92731); assay: OT_ER_ERaERb_1440: Odyssey Thera (OT) 24-hour HEK293T Protein-Complementation Assay for Estrogen Receptor-alpha/-beta Homodimer (AID 2283356);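 further: heteromer of ER alpha and ER beta binding domains; hits raise reporter fluorescence and both agonists and antagonists give an increase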
# Sequence of Estrogen receptor (Homo sapiens) + Estrogen receptor beta (Homo sapiens) (P03372 whole entry, looked up, the tested form may be a part): as the sequence (P03372 whole entry, looked up, the tested form may be a part) above
# Sequence of Estrogen receptor (Homo sapiens) + Estrogen receptor beta (Homo sapiens) (Q92731 whole entry, looked up, the tested form may be a part): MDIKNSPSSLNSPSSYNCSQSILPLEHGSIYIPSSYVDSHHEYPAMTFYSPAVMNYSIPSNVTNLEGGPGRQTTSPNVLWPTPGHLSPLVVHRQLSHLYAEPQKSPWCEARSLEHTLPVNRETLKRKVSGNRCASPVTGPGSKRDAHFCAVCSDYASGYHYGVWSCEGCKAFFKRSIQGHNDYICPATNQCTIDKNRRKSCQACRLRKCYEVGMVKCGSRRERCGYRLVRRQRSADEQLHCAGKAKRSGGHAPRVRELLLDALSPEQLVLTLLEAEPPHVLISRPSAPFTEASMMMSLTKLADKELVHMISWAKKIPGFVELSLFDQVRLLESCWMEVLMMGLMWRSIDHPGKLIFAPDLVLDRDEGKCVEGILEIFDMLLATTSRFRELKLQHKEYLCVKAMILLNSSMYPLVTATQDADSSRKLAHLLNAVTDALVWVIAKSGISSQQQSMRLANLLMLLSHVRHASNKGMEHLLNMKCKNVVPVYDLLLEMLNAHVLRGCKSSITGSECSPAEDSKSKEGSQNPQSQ
# How it was run: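 24 h exposure; HEK293T PCA cells with ERα/ERβ LBD fragments; signal rise in nuclear or whole-cell fluorescence over vehicle.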
# [8] = biological target: Estrogen receptor beta (Homo sapiens) (UniProt Q92731); assay: OT_ER_ERbERb_0480: Odyssey Thera (OT) 8-hour HEK293T Protein-Complementation Assay for Estrogen Receptor-beta/-beta Homodimer (AID 2283357);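 further: active means signal gain over DMSO baseline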
# Sequence of Estrogen receptor beta (Homo sapiens) (Q92731 whole entry, looked up, the tested form may be a part): as above
# How it was run: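 Homodimerization of ER-beta LBD measured by protein-fragment complementation in HEK293T; 8 h dosing; fixed, Draq5 counterstain; fluorescence intensity gain over DMSO baseline, positive fitting direction; laser scanning cytometry.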
# [9] = biological target: human Peroxisome Proliferator-activated Receptor alpha (PPARa), PPARA (gene 5465) (UniProt Q07869); assay: NVS_NR_hPPARa: NovaScreen (NVS) Nuclear Receptor Binding Assay for human Peroxisome Proliferator-activated Receptor alpha (PPARa) (AID 2283359);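 further: activity means loss of TR-FRET signal versus DMSO baseline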
# How it was run: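 TR-FRET signal measured at 1 h post-dosing; loss-of-signal versus DMSO negative control taken as activity. Extracted gene-protein, cell-free format. Initial single-point duplicates at 25 uM, then concentration-response retests.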
# PGR (gene 5241) = PGR (gene 5241) (UniProt P06401); assay: NVS_NR_hPR: NovaScreen (NVS) Nuclear Receptor Binding Assay for human Progestron Receptor (PR) (AID 2283360);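 further: active means loss of bound radioligand signal versus DMSO baseline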
# How it was run: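 T47D lysate; tritiated or iodinated radioligand; scintillation count at 18 h. DMSO = negative control/baseline. Primary: 25 uM, duplicate. Secondary: concentration series for actives.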
# [10] = biological target: rat Glutamate, MK-801 Agonist Site (GluNMDA_MK801), Grin1 (gene 24408) (UniProt P35439); assay: NVS_LGIC_rGluNMDA_MK801_Agonist: NovaScreen (NVS) Ligand-Gated Ion Channel Assay for rat Glutamate, MK-801 Agonist Site (GluNMDA_MK801) (AID 2283340)
# How it was run: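 Rat forebrain membrane preparation; MK-801-site radioligand binding read by filtration and scintillation after 1.5 h. Single-point 25 uM duplicate screen, followed by singleton concentration series to 50 uM max; DMSO baseline.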
# [11] = biological target: Androgen Receptor/SRC-1 Co-activator, AR (gene 367) (UniProt P10275); assay: OT_AR_ARSRC1_0960: Odyssey Thera (OT) 16-hour HEK293T Protein-Complementation Assay for Androgen Receptor/SRC-1 Co-activator (AID 2283353);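 further: actives raise the signal above DMSO so potency reflects increased AR and SRC-1 complex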
# Sequence of Androgen Receptor/SRC-1 Co-activator, AR (gene 367) (P10275 whole entry, looked up, the tested form may be a part): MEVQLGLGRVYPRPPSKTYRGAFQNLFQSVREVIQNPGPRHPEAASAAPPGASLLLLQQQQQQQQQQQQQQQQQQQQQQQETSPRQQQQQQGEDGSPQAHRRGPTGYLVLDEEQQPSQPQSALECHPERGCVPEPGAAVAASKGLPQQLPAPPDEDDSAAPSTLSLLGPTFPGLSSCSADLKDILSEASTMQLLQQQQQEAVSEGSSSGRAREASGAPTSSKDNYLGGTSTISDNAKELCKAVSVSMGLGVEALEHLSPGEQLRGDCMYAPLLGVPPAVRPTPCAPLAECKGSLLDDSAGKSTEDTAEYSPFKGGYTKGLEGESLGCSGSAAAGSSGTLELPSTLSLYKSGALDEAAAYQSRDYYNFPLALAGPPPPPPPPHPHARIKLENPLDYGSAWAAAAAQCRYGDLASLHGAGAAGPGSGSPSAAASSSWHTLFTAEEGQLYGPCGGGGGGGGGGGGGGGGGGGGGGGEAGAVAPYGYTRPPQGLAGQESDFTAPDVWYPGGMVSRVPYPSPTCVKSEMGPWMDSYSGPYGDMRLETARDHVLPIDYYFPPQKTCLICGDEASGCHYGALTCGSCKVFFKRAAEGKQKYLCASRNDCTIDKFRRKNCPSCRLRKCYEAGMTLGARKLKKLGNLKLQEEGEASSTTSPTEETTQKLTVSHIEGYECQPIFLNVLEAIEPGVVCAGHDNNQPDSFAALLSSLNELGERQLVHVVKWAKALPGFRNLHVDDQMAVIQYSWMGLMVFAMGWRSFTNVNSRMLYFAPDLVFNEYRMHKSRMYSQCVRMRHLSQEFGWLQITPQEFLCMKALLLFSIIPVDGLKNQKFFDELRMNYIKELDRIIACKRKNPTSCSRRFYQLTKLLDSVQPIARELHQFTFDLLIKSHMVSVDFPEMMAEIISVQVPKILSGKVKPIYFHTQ
# How it was run: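 Endpoint is gain-of-signal N/C fluorescence ratio in the 488 nm channel versus DMSO, from at least 400 cells per image, measured 16 h post-dosing. Cells: HEK293T stably carrying split-Venus AR/SRC-1 complementation constructs.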
# [12] = biological target: Androgen Receptor/SRC-1 Co-activator, AR (gene 367) (UniProt P10275); assay: OT_AR_ARSRC1_0480: Odyssey Thera (OT) 8-hour HEK293T Protein-Complementation Assay for Androgen Receptor/SRC-1 Co-activator (AID 2283354);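 further: hits raise the complementation signal above DMSO so AC50 marks enhancers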
# How it was run: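 Split-Venus PCA, stable HEK293T, AR/SRC-1 fusions; 8 h exposure. Readout: 488nm N/C fluorescence ratio, ≥400 cells/image; fitted upward vs DMSO baseline.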
# [13] = biological target: rat Glycine Receptor, Strychnine-sensitive (GlyRStrySens), Glra1 (gene 25674) (UniProt P07727); assay: NVS_LGIC_rGlyRStrySens: NovaScreen (NVS) Ligand-Gated Ion Channel Assay for rat Glycine Receptor, Strychnine-sensitive (GlyRStrySens) (AID 2283341)
# How it was run: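 Radioligand displacement on rat spinal cord membranes, 1 hr, filter scintillation read-out. Single-concentration duplicate screen at 25 uM; chemicals meeting threshold (e.g., 30% inhibition) rerun in concentration-response up to 50 uM. Loss of binding fitted versus DMSO.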
# [14] = biological target: Retinoic acid receptor alpha (Homo sapiens) (UniProt P10276); assay: NVS_NR_hRAR_Antagonist: NovaScreen (NVS) Nuclear Receptor Binding Assay for human Retinoic Acid Alpha Receptor Antagonism (RAR) (AID 2283358)
# How it was run: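 Read-out: time-resolved FRET binding signal, 2 h post-dose, cell-free extracted protein. Antagonism scored as signal loss versus DMSO negative control. Primary single-concentration screen at 25 uM in duplicate; concentration series for actives.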
smiles,measurement,setting,value
COP(=S)(OC)Oc1cc(Cl)c(Br)cc1Cl,outcome,[1],inactive
same,outcome,[2],inactive
C=C(C)C(=O)[O][Sn]([CH2]CCC)([CH2]CCC)[CH2]CCC,AC50,[3],2.23 µM (active)
same,AC50,NCBI gene 100848466,3.89 µM (active)
same,outcome,[1],inactive
same,AC50,[4],12.1 µM (active)
same,outcome,[2],inactive
same,outcome,[5],inactive
same,outcome,[6],inactive
same,outcome,[7],inactive
same,outcome,[8],inactive
same,outcome,[9],inactive
same,AC50,PGR (gene 5241),3.42 µM (active)
CC(C)(c1ccccc1)c1ccc(O)c(C(C)(C)c2ccccc2)c1,outcome,[1],inactive
same,outcome,[2],inactive
same,outcome,[5],inactive
same,outcome,[6],inactive
same,AC50,[7],12 µM (active)
same,AC50,[8],2.61 µM (active)
same,outcome,[9],inactive
CCN1CCC2(CC1)COc1cc3c(cc12)N(C(=O)c1ccc(-c2ccc(-c4nnc(C)o4)cc2C)cc1)CC3,AC50,[10],39.1 µM (active)
same,AC50,[3],11.6 µM (active)
same,AC50,[4],16.8 µM (active)
same,outcome,[5],inactive
same,AC50,[11],7.04 µM (active)
same,AC50,[12],11.7 µM (active)
same,outcome,[7],inactive
same,outcome,[8],inactive
CCC(=O)C(CC(C)N(C)C)(c1ccccc1)c1ccccc1 (stereo not drawn),AC50,[13],18.1 µM (active)
same,AC50,[3],4.02 µM (active)
same,outcome,[5],inactive
same,outcome,[6],inactive
same,outcome,[11],inactive
same,outcome,[7],inactive
same,outcome,[8],inactive
O=S(=O)(c1ccc(Cl)cc1)c1ccc(Cl)cc1,outcome,[1],inactive
same,outcome,[5],inactive
same,outcome,[6],inactive
same,outcome,[7],inactive
same,outcome,[8],inactive
O=[N+]([O-])c1ccc2c3c(cccc13)CC2,outcome,[1],inactive
ClC1=C(Cl)[C@]2(Cl)[C@H]3[C@H]([C@H]4C=C[C@H]3C4)[C@@]1(Cl)C2(Cl)Cl,outcome,[1],inactive
same,outcome,[2],inactive
O=C(O)C(F)(F)C(F)(F)C(F)(F)C(F)(F)C(F)(F)C(F)(F)C(F)(F)C(F)(F)C(F)(F)C(F)(F)F,AC50,NCBI gene 100848466,23.1 µM (active)
same,outcome,[8],inactive
CC(C)(c1ccc(OCC2CO2)cc1)c1ccc(OCC2CO2)cc1 (stereo not drawn),outcome,[1],inactive
same,outcome,[4],inactive
same,AC50,[2],14.2 µM (active)
same,outcome,[5],inactive
same,outcome,[6],inactive
same,AC50,[11],79.1 µM (active)
same,outcome,[12],inactive
same,outcome,[8],inactive
same,outcome,[14],inactive
NC(=O)O,outcome,[1],inactive
same,outcome,[5],inactive
same,outcome,[6],inactive
CCCCCCCCCCCCCCCC[n+]1ccccc1,outcome,[1],inactive
COC(=O)c1sccc1S(=O)(=O)NC(=O)Nc1nc(C)nc(OC)n1,outcome,[1],inactive
same,outcome,[2],inactive
same,outcome,[5],inactive
same,outcome,[6],inactive
same,outcome,[7],inactive
same,outcome,[8],inactive
O=C(Cc1ccccc1)c1ccccc1,outcome,[1],inactive
same,outcome,[2],inactive
same,outcome,[5],inactive
same,outcome,[6],inactive
